Several values for one entry are separate records, joined by “and”; a condition that tells them apart may be missing. Equal entries are not always repeated. The campaign covered roughly 5,500 compounds. About 2,000 (36%) were called active. Another 18% or so got no clear call; they are omitted. Cut-off read from the data, not from the text of the source: active = normalized growth mostly below about 0.91 (no sharp cut-off); inconclusive = no clear call, values can overlap the other calls; inactive = mostly above about 0.92. The list shows a part of the results.
Assay: chemical genetic growth profiling, strain panel (AID 1159580);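 note: tested at 20 µM; growth read once vehicle control cultures reached saturation at 30 °C; 1 = growth at the plate median or of vehicle wells; lower values mean less growth of the strain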
Conditions: S. cerevisiae deletion strains, growth OD

Measured: normalized growth

C[C@H]1[C@H](C)CC[C@]2(CO)CC[C@]3(C)C(=CCC4[C@@]5(C)CC[C@H](O)C(C)(C)C5CC[C@]43C)[C@H]12 (some centres not stated)
inactive: locus YAL021C, strain ccr4, active compounds read low 1.02 | locus YAL026C, strain drs2, active compounds read low 0.981 | locus YAL030W, strain snc1, active compounds read low 0.997 | locus YBL061C, strain skt5, active compounds read low 0.994 | locus YBR009C, strain hhf1, active compounds read low 1.01 | locus YBR021W, strain FUR4, active compounds read low 1.01 | locus YBR023C, strain chs3, active compounds read low 0.995 | locus YBR171W, strain sec66, active compounds read low 0.989 | locus YBR229C, strain ROT2, active compounds read low 1.02 | locus YBR231C, strain swc5, active compounds read low 0.996 | locus YBR279W, strain paf1, active compounds read low 0.991 | locus YCL011C, strain gbp2, active compounds read low 0.994 | locus YCL016C, strain dcc1, active compounds read low 1.01 | locus YCL029C, strain bik1, active compounds read low 1.06 | locus YCL061C, strain MRC1, active compounds read low 1 | locus YCL069W, strain vba3, active compounds read low 0.998 | locus YCR088W, strain abp1, active compounds read low 0.995 | locus YDL005C, strain med2, active compounds read low 0.986 | locus YDL035C, strain GPR1, active compounds read low 0.994 | locus YDL040C, strain nat1, active compounds read low 0.996 | locus YDL074C, strain BRE1, active compounds read low 1.03 | locus YDL101C, strain DUN1, active compounds read low 1.02 | locus YDL134C, strain PPH21, active compounds read low 0.999 | locus YDL185W, strain tfp1, active compounds read low 1.03 | locus YDL192W, strain arf1, active compounds read low 1.04 | locus YDR001C, strain nth1, active compounds read low 1 | locus YDR069C, strain doa4, active compounds read low 0.988 | locus YDR101C, strain arx1, active compounds read low 1.01 | locus YDR137W, strain rgp1, active compounds read low 0.996 | locus YDR159W, strain sac3, active compounds read low 1.01 | locus YDR162C, strain NBP2, active compounds read low 1.01 | locus YDR195W, strain ref2 0.992 | locus YDR297W, strain sur2, active compounds read low 1.01 | locus YDR318W, strain mcm21, active compounds read low 1.02 | locus YDR334W, strain swr1, active compounds read low 0.992 | locus YDR335W, strain msn5, active compounds read low 0.999 | locus YDR388W, active compounds read low 1.02 | locus YDR392W, strain spt3, active compounds read low 1.03 | locus YDR502C, strain sam2, active compounds read low 0.998 | locus YEL003W, strain gim4, active compounds read low 1 | locus YEL037C, strain rad23, active compounds read low 0.981 | locus YEL061C, strain CIN8 (second series), active compounds read low 0.972 | locus YEL061C, strain CIN8, active compounds read low 1.01 | locus YER015W, strain faa2, active compounds read low 1 | locus YER016W, strain bim1, active compounds read low 0.988 | locus YER110C, active compounds read low 1.03 | locus YER111C, strain swi4, active compounds read low 1.01 | locus YER155C, strain BEM2 (second series), active compounds read low 0.995 | locus YER155C, strain BEM2, active compounds read low 1.02 | locus YER167W, strain BCK2, active compounds read low 0.994 | locus YFR010W, strain ubp6, active compounds read low 0.987 | locus YGL078C, strain dbp3, active compounds read low 1.01 | locus YGL086W, strain mad1, active compounds read low 1.01 | locus YGL167C, strain pmr1, active compounds read low 0.996 | locus YGL173C, strain kem1, active compounds read low 1 | locus YGL227W, strain vid30, active compounds read low 0.999 | locus YGL240W, strain doc1, active compounds read low 0.975 | locus YGL248W, strain PDE1, active compounds read low 1.01 | locus YGL253W, strain hxk2, active compounds read low 0.995 | locus YGR135W, strain pre9, active compounds read low 1.01 | locus YGR252W, strain gcn5, active compounds read low 1.02 | locus YHR013C, strain ard1, active compounds read low 0.982 | locus YHR027C, strain rpn1, active compounds read low 1 | locus YHR030C, strain SLT2, active compounds read low 1.01 and 1.03 | locus YHR079C, strain IRE1 (second series), active compounds read low 1.02 | locus YHR079C, strain IRE1, active compounds read low 1.04 | locus YHR094C, strain hxt1, active compounds read low 1.03 | locus YHR129C, strain ARP1, active compounds read low 1.02 | locus YHR142W, strain chs7, active compounds read low 1.01 | locus YHR200W, strain rpn10, active compounds read low 1.01 | locus YIL066C, strain RNR3, active compounds read low 1.01 | locus YIL073C, strain SPO22, active compounds read low 1.05 | locus YIL125W, strain kgd1, active compounds read low 1.03 | locus YIR030C, strain dcg1, active compounds read low 1.02 | locus YJL092W, strain hpr5, active compounds read low 0.995 | locus YJL095W, strain BCK1 (second series), active compounds read low 1.01 | locus YJL095W, strain BCK1, active compounds read low 1.02 and 0.984 | locus YJL115W, strain asf1, active compounds read low 0.991 | locus YJL129C, strain trk1, active compounds read low 1 | locus YJL134W, strain LCB3, active compounds read low 1.01 | locus YJL154C, strain vps35, active compounds read low 0.986 | locus YJL164C, strain tpk1, active compounds read low 1.01 | locus YJL166W, strain qcr8, active compounds read low 0.994 | locus YJL168C, strain set2, active compounds read low 1.02 | locus YJL187C, strain SWE1 (second series), active compounds read low 1.02 | locus YJR043C, strain POL32, active compounds read low 1 | locus YJR066W, strain TOR1, active compounds read low 0.997

Source: PubChem BioAssay AID1159580 (chemical genetic matrix, 2015)
